Assay [1] can be described thus: qHTS RealTime-Glo MT Cell Viability Assay in HepG2 cells - 8 hour (AID 1224873). Further: nearly all actives have a fitted effect of over 55% in size. Further: potency means the concentration at half of the fitted maximal effect. In a few lines: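 HepG2 cells mixed with RealTime-Glo MT reagents (NanoLuc plus cell-permeant prosubstrate) were seeded at 600 cells/well, incubated 5 h at 37 C/5% CO2, then pinned with compounds in DMSO; nonlytic luminescence tracked viability during 40 h treatment.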
(qHTS replaces the single test concentration by a dilution series.)

Assay [2] is described as follows: A CellTox Green Cytotoxicity Assay to monitor cytotoxicity in HepG2 cells - 16 hour (AID 1224876). Further: nearly all actives have a fitted effect of over 45% in size. Further: potency means the concentration at half of the fitted maximal effect. In a few lines: (§1)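 HepG2 cells were seeded together with the CellTox Green dye at 600 cells/well, left 5 h at 37 C/5% CO2, then given compounds in DMSO. Fluorescence from dye bound to dead-cell DNA was read repeatedly over 40 h of treatment at 37 C.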
Assay [3] can be described thus: qHTS RealTime-Glo MT Cell Viability Assay in HepG2 cells - 32 hour (AID 1224877). Further: nearly all actives have a fitted effect of over 55% in size. In a few lines: (§2)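 HepG2 cells (600/well) were dispensed with RealTime-Glo reagents, incubated 5 h at 37 °C, then treated with compounds in DMSO for up to 40 h. Nonlytic NanoLuc luminescence reflecting viable cells was read at each stated time point.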
The nature of assay [4]: A CellTox Green Cytotoxicity Assay to monitor cytotoxicity in HepG2 cells - 24 hour (AID 1224878). Further: nearly all actives have a fitted effect of over 45% in size. Further: potency means the concentration at half of the fitted maximal effect. In short, it runs like this:
as §1

The nature of assay [5]: A CellTox Green Cytotoxicity Assay to monitor cytotoxicity in HepG2 cells - 40 hour (AID 1224879). Further: nearly all actives have a fitted effect of over 40% in size. Further: potency means the concentration at half of the fitted maximal effect. In short, it runs like this: as §1
The nature of assay [6]: qHTS RealTime-Glo MT Cell Viability Assay in HEK293 cells - 0 hour (AID 1224880). Further: top concentration of the series differs between compounds; nearly all actives have a fitted effect of over 45% in size. In short, it runs like this:
(§3)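 HEK293 cells mixed with RealTime-Glo reagents (NanoLuc plus cell-permeant prosubstrate) at 600 cells/well, preincubated 5 h at 37 C/5% CO2, then given 23 nL compound in DMSO. Nonlytic luminescence from viable cells was read at 0, 8, 16, 24, 32 and 40 h.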

The nature of assay [7]: A CellTox Green Cytotoxicity Assay to monitor cytotoxicity in HEK293 cells - 32 hour (AID 1224881). Further: nearly all actives have a fitted effect of over 40% in size. Further: potency means the concentration at half of the fitted maximal effect. In a few lines: (§4)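 HEK293 cells premixed with CellTox Green dye were seeded at 600 cells/well and left 5 h at 37 C/5% CO2 before pin transfer of 23 nL compound in DMSO. Fluorescence from dye bound to dead-cell DNA was read during 40 h treatment.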
Assay [8] can be described thus: A CellTox Green Cytotoxicity Assay to monitor cytotoxicity in HepG2 cells - 0 hour (AID 1224882). Further: nearly all actives have a fitted effect of over 35% in size. In a few lines:
as §1

Assay [9] is described as follows: A CellTox Green Cytotoxicity Assay to monitor cytotoxicity in HepG2 cells - 32 hour (AID 1224883). Further: nearly all actives have a fitted effect of over 50% in size. Further: potency means the concentration at half of the fitted maximal effect. In short, it runs like this:
as §1

Assay [10] in a line: A CellTox Green Cytotoxicity Assay to monitor cytotoxicity in HEK293 cells - 8 hour (AID 1224884). Further: nearly all actives have a fitted effect of over 35% in size. In a few lines: as §4
The nature of assay [11]: qHTS RealTime-Glo MT Cell Viability Assay in HepG2 cells - 16 hour (AID 1224885). Further: nearly all actives have a fitted effect of over 50% in size. Further: potency means the concentration at half of the fitted maximal effect. In short, it runs like this:
as §2

Assay [12] is described as follows: qHTS RealTime-Glo MT Cell Viability Assay in HEK293 cells - 8 hour (AID 1224887). Further: nearly all actives have a fitted effect of over 50% in size. Further: potency means the concentration at half of the fitted maximal effect. In short, it runs like this: as §3
Assay [13] is described as follows: qHTS RealTime-Glo MT Cell Viability Assay in HepG2 cells - 0 hour (AID 1224889). Further: nearly all actives have a fitted effect of over 50% in size. In short, it runs like this: as §2
The nature of assay [14]: A CellTox Green Cytotoxicity Assay to monitor cytotoxicity in HepG2 cells - 8 hour (AID 1224890). Further: nearly all actives have a fitted effect of over 45% in size. In short, it runs like this:
as §1

The nature of assay [15]: qHTS assay to identify small molecule antagonists of the estrogen receptor alpha (ER-alpha) signaling pathway using the BG1 cell line in the presence of 0.1 nM 17-beta-estradiol - cell viability counter screen (AID 1259241). Further: nearly all actives have a fitted effect of over 40% in size. Further: potency means the concentration at half of the fitted maximal effect. In short, it runs like this: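 Live-cell protease activity (CellTiter-Fluor fluorescence, 30 min) was read in the same wells after VM7Luc4E2 cells had been exposed to compounds with 0.1 nM 17beta-estradiol for 22 hr at 37C.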

Assay [16] can be described thus: qHTS assay to identify small molecule antagonists of the androgen receptor (AR) signaling pathway using the MDA cell line in the presence of 0.5 nM R1881 - cell viability counter screen (AID 1259242). Further: nearly all actives have a fitted effect of over 45% in size. In a few lines:
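MDA-kb2 cells (human breast carcinoma, stably carrying MMTV-luciferase reporter) were exposed to compounds with 0.5 nM R1881 (final) for 16 hr at 37C, 0% CO2; viability then read as live-cell protease fluorescence (CellTiter-Fluor, 30 min) in the same wells.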

Assay [17] in a line: qHTS RealTime-Glo MT Cell Viability Assay in HEK293 cells - 40 hour (AID 1224874). Further: nearly all actives have a fitted effect of over 50% in size. Particulars: RealTime-Glo luminescence; max response: stronger effect = lower value. In short, it runs like this: as §3
The nature of assay [18]: A CellTox Green Cytotoxicity Assay to monitor cytotoxicity in HEK293 cells - 24 hour (AID 1224875). In short, it runs like this:
as §4

A short description of assay [19]: qHTS RealTime-Glo MT Cell Viability Assay in HEK293 cells - 24 hour (AID 1224886). In short, it runs like this: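 HEK293 cells seeded with NanoLuc/prosubstrate reagent, rested 5 h at 37 C, then dosed and kept at 37 C up to 40 h. Nonlytic real-time luminescence from viable cells read at 0, 8, 16, 24, 32 and 40 h.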
A short description of assay [20]: A CellTox Green Cytotoxicity Assay to monitor cytotoxicity in HEK293 cells - 16 hour (AID 1224888). Further: nearly all actives have a fitted effect of over 35% in size. In short, it runs like this: as §4

Where “and” joins values, the source holds several entries; their conditions need not be identical. Equal values may be shown once. Inconclusive results are not listed. More than one record can exist for a structure, and the calls need not agree. Calls of active or inactive are those of the source. The call rests on the fitted dose curve; in most records, active means well fitted curve in the direction sought with a large enough effect in the repeat runs; inconclusive means weak or mixed curves; inactive means no such curve, though single readings can be large; an effect the other way counts as inactive or inconclusive.
On the % scale 0 is the no-effect control and ±100 the full control effect.

On to `C=C(c1ccc(C(=O)O)cc1)c1cc2c(cc1C)C(C)(C)CCC2(C)C`, for which the Potency entry in [1], in assay [3], in assay [6], in [8], in [10] and in assay [11] was “inactive” throughout. Further, the Potency entry in assay [12], in assay [13], in [14], in assay [15] and in [16] was “inactive” throughout. The Potency is 24.5 µM (active) in assay [2]; 38.9 µM (active) in assay [4]; 49 µM (active) and 23.9 µM (active) in assay [5]; 30.9 µM (active) and inactive in assay [7]; 43.6 µM (active) in assay [9].

In the case of `C[Si](C)(C)Cl`, in [17], the max response is 8.44% (inactive). Also, the Potency result in assay [18], in assay [2], in assay [3], in assay [4], in assay [5] and in assay [6] was “inactive” in each case. For the same molecule, the Potency result in assay [7], in assay [8], in [9], in [10], in [11] and in assay [19] was “inactive” each time. The Potency entry in [12], in assay [20], in assay [13], in assay [14], in assay [15] and in assay [16] was “inactive” each time.

Turning to `CCC(C)c1cc([N+](=O)[O-])cc([N+](=O)[O-])c1OC(=O)OC(C)C` (configuration not stated), the Potency is 43.6 µM (active) in [1], 49 µM (active) in [11], 49 µM (active) in [12] and 38.6 µM (active) in assay [15]. Moreover, the Potency entry in assay [18], in assay [2], in [6], in assay [7], in [8] and in [10] was “inactive” each time. Further, the Potency entry in assay [20], in assay [13] and in assay [14] was “inactive” each time.

For `C#CC(O)CCC` (configuration not stated), the max response in assay [17] was 0.0439% (inactive). Further, the Potency result in assay [18], in assay [2], in assay [3], in [4], in assay [5] and in [6] was “inactive” throughout. For the same molecule, the Potency entry in assay [7], in assay [8], in assay [9], in assay [10], in assay [11] and in assay [19] was “inactive” throughout. Further, the Potency entry in assay [12], in [13], in assay [14], in [15] and in assay [16] was “inactive” in each case.

For the molecule `CC(CN(C)C)CN1c2ccccc2CCc2ccccc21` (configuration not stated), the Potency result in [1], in [18], in assay [3], in assay [6], in assay [7] and in [8] was “inactive” each time. The Potency result in assay [11], in [12], in [20], in [13], in [15] and in assay [16] was “inactive” in each case. The Potency in assay [5] and in assay [9] was 23.9 µM (active) each time.

As to `NC(=O)c1nc(-c2cccc(-c3cc(F)ccc3OCC(F)(F)C(F)(F)F)c2)n[nH]1`, the Potency entry in [1], in [18], in assay [3], in assay [6], in assay [8] and in assay [10] was “inactive” throughout. In addition, the Potency entry in [11], in assay [12], in assay [20], in [13], in assay [15] and in assay [16] was “inactive” in each case. Further, the Potency was 49 µM (active) in assay [2], 43.6 µM (active) in [4], 43.6 µM (active) in [5] and 43.6 µM (active) in [9].

In the case of `CN(Cc1cc(Br)cc(Br)c1N)C1CCCCC1`, the Potency entry in [1], in assay [3], in [6], in [8], in assay [11] and in assay [13] was “inactive” each time. Also, the Potency entry in [15] and in assay [16] was “inactive” each time. Further, the Potency in assay [2] was 19 µM (active); in assay [4], 21.3 µM (active); in assay [9] it was 12 µM (active).

Turning to `CCOB(OCC)OCC`, the Potency result in [1], in assay [18], in [3], in [7], in assay [8] and in assay [10] was “inactive” in each case. In addition, the Potency entry in assay [20], in [13], in [15] and in assay [16] was “inactive” each time.

The values are drawn from PubChem BioAssay (Tox21).
